Compound activity: PubChem, National Center for Advancing Translational Sciences (NCATS)
NS1 function inh – influenza NS1 inhibition. Potency, µM (highest dose often 46.1 µM), for the others: top-dose activity, positive = more growth. 270,000 tested, 0.4% active. AID 2326; calls by dose curve; further: potency means the concentration at half of the fitted maximal effect; actives are rising curves; nearly all actives have a fitted effect of over 50% in size
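S. cerevisiae expressing influenza A NS1, grown in glucose, washed, then diluted 1:100 into pH 6.0 -URA galactose medium with 23 nl compound. Growth recovery read as OD600; NS1-free strain serves as control.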
CHX counter – counter-screen hit for Shiga toxin inhibitors, cycloheximide; cell reporter, cycloheximide protein synthesis inhibition counterscreen; max response, %; 300,000 tested, 12% active; in the data active means max response mostly above about 13%, no sharp cut-off; inactive means mostly below about 14%; further: read at 38.3 µM for the half of the compounds with a filed dose; 0% is about no effect
Pf growth 96h – P. falciparum growth inhibition at 96 hours; 320,000 tested, 6.9% active; P. falciparum luciferase reporter growth, 96 h; Potency, µM (titrated, usually from 28.7 µM), for the others: at the top dose activity change, negative = inhibition, hits mostly inhibitors; further: potency means the concentration at half of the fitted maximal effect; on the % scale 0 is the no-effect control and ±100 the full control effect
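Luminescence readout: decreased luciferase signal marks inhibited growth of reporter-expressing P. falciparum in infected red cells (2% hematocrit, 0.05% parasitemia final), exposed to compound two generations (96 h, 37 C, 5% CO2).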
Shiga toxin inh – Shiga toxin inhibition. Vero cells, Shiga toxin protein synthesis inhibition reporter. inhibition, % at 38.7 µM. 290,000 tested, 9.2% active. AID 2315; in the data active means inhibition mostly above about 28%, no sharp cut-off; inactive means mostly below about 43%; further: 0% is about no effect
SARS PLP yeast – inhibitors of SARS-CoV papain-like protease in yeast. S. cerevisiae expressing SARS-CoV PLpro, growth rescue. Potency, µM (doses to about 32.9 µM), inactives show at the highest dose activity, positive = growth rescue, actives largely listed as activators. 330,000 tested, 0.19% active; calls by dose curve; further: potency means the concentration at half of the fitted maximal effect; 0% is about no effect; nearly all actives have a fitted effect of over 55% in size
Pf growth 48h – inhibits P. falciparum growth in the first generation, 48 h; P. falciparum luciferase growth in erythrocytes, 48 h; Potency, µM (highest dose often 28.7 µM), for inactives: at the highest dose activity change, negative = inhibition, actives largely listed as inhibitors; 310,000 tested, 5.9% active; AID 504832; further: potency means the concentration at half of the fitted maximal effect; on the % scale 0 is the no-effect control and ±100 the full control effect
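In quantitative HTS format, infected erythrocytes bearing luciferase-reporter parasites were treated for a single generation at 37 C. Luminescence after adding detection reagent served as the growth measure.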
An asterisk follows results filed as active; ? = inconclusive; / = no result given; [ ] = dose if it differs, or a comment. The list is not random: actives were taken first. Their share in the collection is about 21%. Unless noted, the call rests on the fitted dose curve; in most records, active means well fitted inhibition curve with a large enough effect; inconclusive means small, poorly fitted or top-dose-only effect, or another doubt; inactive means no such curve, though single readings can be large or run the other way.

SMILES	NS1 function inh	CHX counter	Pf growth 96h	Shiga toxin inh	SARS PLP yeast	Pf growth 48h
COc1cc(NC(=O)CN2C(=O)NC(c3ccccc3)(c3ccccc3)C2=O)c(C)cc1[N+](=O)[O-]	?	1	?	-11	25%	?
CC1(C)CNC(=O)c2sc(NC(=O)c3ccccc3)nc2C1	/	51*	?	109*	-4%	56%
Cc1cccc2sc(NS(=O)(=O)c3ccccc3)nc12	-8%	-2	2%	13	-3%	6%
COc1cc(CNS(=O)(=O)c2ccc3c(c2)CC(C)N3C(C)=O)cc(OC)c1OC (stereo not given)	-3%	7	5.9µM*	-8	-1%	?
CC(C(=O)c1ccccc1)[n+]1cccc(C(N)=O)c1 (stereo not given)	4%	-2	31%	-12	1%	43%
O=C(CCS(=O)(=O)c1ccc(F)cc1)Nc1nc(-c2ccccn2)cs1	-12%	8	?	-5	8%	?
O=C(CCN1C(=O)C2C3CCC(C3)C2C1=O)Nc1ccccc1C(F)(F)F (stereo not given)	-1%	1	35%[5.75 µM]	-2	0%	11%
CC(=O)c1cccc(Nc2cc(C)nc3ccccc23)c1	1%	2	-27%	11	1%	18%
COCCNc1nnc(SCC(=O)Nc2sc3c(c2C(=O)c2ccccc2)CCCC3)s1	6%	-1	9.3µM*	-6	-41%	?
CC(=O)c1cccc(S(=O)(=O)N2CCC(C(=O)N(C)Cc3ccc(Cl)s3)CC2)c1	/	/	?	/	1%	?
Cc1ccccc1-c1nn(-c2ccc(F)cc2F)cc1CNCCCN(C)C	0%	-2	?	-8	1%	2.6µM*
N/C(=N\OC(=O)c1ccc(=O)n(Cc2ccc(Cl)cc2)c1)c1ccccn1	/	28	13µM*	6	-5%	12µM*
COc1cccc(Cn2c(Oc3ccccc3)nc3c2c(=O)n(C)c(=O)n3C)c1	-17%	-4	?	-7	-13%	0.66µM*
CCn1c(-c2ccccc2Cl)nn(CC(=O)Nc2cc(Cl)ccc2Cl)c1=S	4%	-4	10µM*	-11	5%	?
Cc1cccc(S(=O)Cc2ccc(C(=O)N3CCN(C(=O)c4ccco4)CC3)o2)c1 (stereo not given)	3%	-10	-4%	-14	2%	-6%
CN1CCC(=NNC(=O)C(=O)Nc2ccccc2)CC1	-13%	24*	79%	25*	-3%	20%
Cc1ccc(CN2CCN(Cc3cccn3-c3nccs3)CC2CCO)cc1 (stereo not given)	-1%	7	?	-1	-1%	-21%
CC1Sc2ccc(S(=O)(=O)N3CCC(C(=O)Nc4ccc(Cl)cc4)CC3)cc2NC1=O (stereo not given)	-13%	-11	13µM*	-3	0%	?
Cc1ccc(S(=O)(=O)NC(CC(C)C)C(=O)Nc2ccncc2)cc1 (stereo not given)	/	/	5.9µM*	/	-12%	5.2µM*
O=C(COc1ccc(Br)cc1)N/N=C1/SCC(=O)N1Cc1ccccc1	-3%	-5	-4%	-7	-3%	-9%
C#CCOCCOCCOCCNc1nc(N2CCOCC2)nc(N2CCN(C(=O)[C@H]([C@@H](C)CC)n3cc([C@@H](N)CC(C)C)nn3)CC2)n1	1%	-2	6.6µM*	-5	1%	?
CCc1nnc(NC(=O)C(=O)NCCOC(=O)c2ccccc2)s1	-6%	-2	/	-12	-1%	-18%
Cc1ccc(C(=O)NNC(=O)c2cccc(S(=O)(=O)N3CCOCC3)c2)cc1	/	/	/	/	-1%	/
CC(=O)c1ccc(NC(=O)C(C)Sc2nnc3ccccn23)cc1 (stereo not given)	/	/	9.3µM*	/	-7%	?
C(=C\c1ccccc1)/CSc1ccccn1	/	73*	60%	93*	-5%	142%
SMILES	NS1 function inh	CHX counter	Pf growth 96h	Shiga toxin inh	SARS PLP yeast	Pf growth 48h
CCN(CC)c1ccc(/C=C/c2cccc[n+]2C)c(OC)c1	-36%	-2	50%	-5	-9%	0.37µM*
Cn1/c(=N/N=C/c2ccccn2)sc2ccccc21	4%	51*	244%	92*	0%	209%
Cc1ccc(NC(=S)Nc2cccc3cnccc23)c(C)c1	/	15	1%	24	0%	-8%
COc1ccc(NC(=O)C2CCCN(S(=O)(=O)c3ccc4c(c3)CC(C)N4C(C)=O)C2)cc1 (stereo not given)	11%	7	-15%	-4	2%	13µM*
COC(=O)c1ccc(N=Nc2c(C)[nH]n(-c3ccccc3)c2=O)cc1	7%	1	-100%	-10	9%	22%
O=C(O)c1ccc(/C=C/c2ccc3cccc(O)c3n2)cc1	/	41*	1%	82*	-7%	179%
COC(=O)C1=C(O)/C(=C\c2sccc2C)N=C1C	2%	27*	27%	17	-3%	-22%
CCNC(=S)N(CCc1ccc(S(N)(=O)=O)cc1)C1CC(=O)N(c2ccccc2)C1=O (stereo not given)	-1%	1	10µM*	2	1%	?
Cc1ccc2[nH]c3c(c2c1)CN(C(=O)CN1CCN(Cc2ccc4c(c2)OCO4)CC1)CC3	-2%	-4	9.3µM*	-12	0%	?
Clc1ccc(Oc2nnnn2-c2ccccc2)cc1	-9%	15	50%	27	-3%	33%
COCCCNC(=O)CSc1ccsc1[N+](=O)[O-]	-3%	7	-36%[5.75 µM]	-2	-1%	1%
Cc1cc(C)cc(NC(=O)CN2CCC(NC(=O)c3cccc(F)c3)CC2)c1	4%	-1	2%	34	1%	-17%
C/C(=N\OCc1ccccc1C#N)c1cc2ccccc2o1	-11%	36*	107%	71*	-9%	58%
CCOC(=O)c1c(SCC(=O)Nc2nc(C)cs2)nc(=O)[nH]c1C	1%	2	4.7µM*	-2	-5%	-2%
O=C(c1cc(-c2ccc(Cl)cc2Cl)on1)N1CCCCCC1	-42%	38*	55%	99*	-5%	123%
NS(=O)(=O)c1cc2c(cc1C(F)(F)F)NC(Cc1ccccc1)NS2(=O)=O (stereo not given)	11%	-2	-5%	-7	-1%	-17%
CCOc1ccc(NC(=O)c2ccc(S(=O)(=O)N(C)C)cc2)cc1	9%	12	?	-4	3%	-11%
O=C(Nc1cccc(Cl)c1Cl)C1CC(=O)N(c2ccc(Br)cc2)C1 (stereo not given)	8%	-3	10µM*	7	18%	0%
O=C(NCc1cccc(Cl)c1)c1ccc(S(=O)(=O)Nc2cccc(C(F)(F)F)c2)cc1	-5%	-2	-24%	-15	7%	12%
Cc1cc(SCC(N)=O)nc(SCC(=O)c2ccccc2)n1	-2%	7	19%	14	-3%	21%
